Experimental findings from PubChem BioAssay (EPA / NIEHS) are described below.

Active and inactive are the calls of the source. Rule for the calls: active = hit-call score of the fitted dose curve at least 0.9, where 1 is the maximum; inactive = score below 0.9.

Assay [1] can be described thus: ATG_DR4_LXR_CIS: Attagene CIS-FACTORIAL HepG2 Assay for human Liver X Receptor (LXR), DR4 submotif (AID 2282929). Particulars: HepG2 Attagene DR4 cis-reporter, mRNA transcription; AC50: actives raise or lower the signal unless noted; outcome: actives raise or lower the signal unless noted. Summed up: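 HepG2 cells transiently transfected with cis-promoter-driven multiplexed reporter units (DR4 element) were dosed for 24 h. Reporter mRNA was quantified by RT-PCR, fluorescent primer extension, HpaI digestion and capillary electrophoresis; bidirectional fitting versus DMSO baseline.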

Assay [2] concerns the target Aryl hydrocarbon receptor (Homo sapiens) (UniProt P35869). Briefly: ATG_Ahr_CIS: Attagene CIS-FACTORIAL HepG2 Assay for human Aryl Hydrocarbon Receptor (Ahr) (AID 2282930). Particulars: HepG2 AhR cis-factorial reporter transcription; actives raise or lower the signal. In outline: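 HepG2 cells transiently transfected with cis-element-driven multiplexed reporter transcription units; endogenous transcription factor activity measured as reporter mRNA 24 h after dosing. RT-PCR, 6-FAM labelling, HpaI digestion, capillary electrophoresis; bidirectional fitting versus DMSO baseline.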

Assay [3] in a line: ATG_AP_1_CIS: Attagene CIS-FACTORIAL HepG2 Assay for human Activator Protein 1 (AP-1) (AID 2282931). Particulars: HepG2 Attagene cis-factorial AP-1 reporter mRNA; actives raise or lower the signal. Summed up: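 HepG2 cells transiently transfected with cis-element-driven multiplex reporter units; 24 h compound exposure. Reporter mRNA quantified by RT-PCR, FAM-labelled fragments resolved by capillary electrophoresis; bidirectional fit versus DMSO baseline.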

A short description of assay [4]: ATG_AP_2_CIS: Attagene CIS-FACTORIAL HepG2 Assay for human Activator Protein 2 (AP-2) (AID 2282932). The note with it: HepG2 AP-2 cis-reporter, Attagene transcription factor profiling; AC50: actives raise or lower the signal unless noted; outcome: actives raise or lower the signal unless noted. Summed up: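 Cells (HepG2) transfected with promoter-driven reporter constructs, treated 24 h. Total RNA reverse-transcribed, reporter cDNA PCR-amplified, FAM-labelled by primer extension, digested, resolved by capillary electrophoresis. Activity fitted both directions versus DMSO.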

The nature of assay [5]: ATG_BRE_CIS: Attagene CIS-FACTORIAL HepG2 Assay for human Bone Morphogenetic Protein (BMP) Response Element (BRE) (AID 2282933). Particulars: HepG2 BMP response element reporter, Attagene transcription factor profiling; actives raise or lower the signal. Summed up:
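Fluorescence-labelled reporter cDNA fragments, separated by capillary electrophoresis, gave the signal for this component of a 52-readout multiplex. HepG2 cells were transfected, exposed to chemicals for 24 h, and compared with DMSO using bidirectional fitting.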

For assay [6], the target named is Retinoic acid receptor alpha (Homo sapiens) (UniProt P10276). Briefly: ATG_DR5_RAR_CIS: Attagene CIS-FACTORIAL HepG2 Assay for human Retinoic Acid Receptor Alpha (RARE), DR5 submotif (AID 2282934). Particulars: HepG2 Attagene cis-factorial RARE DR5 reporter, mRNA; actives raise or lower the signal. Summed up:
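HepG2 cells transiently transfected with multiplexed reporter units under cis (DR5 RARE) promoters, so endogenous transcription factor activity is measured. After 24 h compound exposure, reporter mRNA is quantified by RT-PCR with fluorescent labelling and capillary electrophoresis; bidirectional fitting versus DMSO.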

For assay [7], the target named is Transcription factor E2F1 (Homo sapiens) (UniProt Q01094). Put plainly: ATG_E2F_CIS: Attagene CIS-FACTORIAL HepG2 Assay for human E2F Transcription Factor 1 (AID 2282935). The note with it: HepG2 Attagene cis-reporter, E2F reporter RNA transcripts; actives raise or lower the signal. In outline: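 First, HepG2 cells were transfected with reporter transcription units. Next, they were dosed for 24 h. Then RNA was isolated, converted to cDNA, PCR-amplified, FAM-labeled, HpaI-digested and analyzed by capillary electrophoresis.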
Transcription factor E2F1 (Homo sapiens), sequence (Q01094 whole entry, looked up): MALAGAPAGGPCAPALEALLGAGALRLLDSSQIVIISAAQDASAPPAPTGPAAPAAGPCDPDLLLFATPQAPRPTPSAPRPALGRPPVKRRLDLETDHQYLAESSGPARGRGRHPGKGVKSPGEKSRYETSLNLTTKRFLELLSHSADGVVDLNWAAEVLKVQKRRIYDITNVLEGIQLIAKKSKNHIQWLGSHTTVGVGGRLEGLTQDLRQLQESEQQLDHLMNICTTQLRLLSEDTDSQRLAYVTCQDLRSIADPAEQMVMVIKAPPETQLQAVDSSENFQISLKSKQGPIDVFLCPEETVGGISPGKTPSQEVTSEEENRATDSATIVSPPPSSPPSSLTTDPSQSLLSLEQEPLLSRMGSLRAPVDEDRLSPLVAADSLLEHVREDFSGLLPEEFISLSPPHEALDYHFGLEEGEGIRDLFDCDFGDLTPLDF

Assay [8] in a line: ATG_E_Box_CIS: Attagene CIS-FACTORIAL HepG2 Assay for human Enhancer Box (E-box) (AID 2282936). Particulars: HepG2 E-box cis-reporter transcription, actives raise or lower the signal. Summed up: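 Endogenous transcription factor activity was sensed in human HepG2 liver cells through transfected cis-promoter reporter units. After 24 h of dosing, total RNA was reverse-transcribed and reporter cDNA resolved by capillary electrophoresis.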

Assay [9] is described as follows: ATG_M_61_CIS: Attagene CIS-FACTORIAL HepG2 Assay for M61 Transcription Factor (Internal Marker) (AID 2282937). Particulars: HepG2 Attagene CIS-FACTORIAL M61 internal marker reporter; actives raise or lower the signal. In outline:
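HepG2 cells transiently transfected with cis-element-driven multiple reporter transcription units, dosed for 24 h. Reporter mRNA measured by RT-PCR, 6-FAM primer-extension labelling, HpaI digestion and capillary electrophoresis; bidirectional fit versus DMSO baseline.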

A short description of assay [10]: ATG_EGR_CIS: Attagene CIS-FACTORIAL HepG2 Assay for human Early Growth Response 1 (EGR1) (AID 2282938). The note with it: HepG2 Attagene CIS-FACTORIAL EGR reporter mRNA; actives raise or lower the signal. Summed up:
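HepG2 cells transiently transfected with cis-promoter-driven multiplexed reporter transcription units; reporter mRNA measured 24 h after compound dosing by RT-PCR, 6-FAM primer extension, HpaI digestion and capillary electrophoresis. Bidirectional fit versus DMSO baseline.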

Assay [11] in a line: ATG_M_19_CIS: Attagene CIS-FACTORIAL HepG2 Assay for M19 Transcription Factor (Internal Marker) (AID 2282939). Particulars: HepG2 Attagene CIS-FACTORIAL M19 internal marker reporter; actives raise or lower the signal. In outline:
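HepG2, MRTU transient transfection, 24 h dosing. Total RNA → RT-PCR → 6-FAM primer extension → HpaI digest → CE fluorescence. Bidirectional curve fit, DMSO negative control.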

Assay [12] in a line: ATG_ERE_CIS: Attagene CIS-FACTORIAL HepG2 Assay for Estrogen Response Element (ERE) (AID 2282940). The note with it: HepG2 ERE cis-reporter, Attagene RNA transcript; actives raise or lower the signal. Summed up:
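After a 24 h chemical treatment, RNA from reporter-transfected HepG2 cells is reverse-transcribed, PCR-amplified and fluorescently labelled. Fragments separated by capillary electrophoresis give reporter signal; DMSO serves as negative control.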

Assay [13] in a line: ATG_Ets_CIS: Attagene CIS-FACTORIAL HepG2 Assay for human Erythroblast Transformation Specific (ETS) (AID 2282941). Particulars: HepG2 ETS cis-reporter transcription; AC50: actives raise or lower the signal unless noted; outcome: actives raise or lower the signal unless noted. In outline:
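RT-PCR/capillary electrophoresis fluorescence read-out of reporter mRNA; HepG2 transient multi-reporter transfection; 24 h compound exposure; gain or loss of signal fitted bidirectionally relative to DMSO.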

Assay [14] can be described thus: ATG_FoxO_CIS: Attagene CIS-FACTORIAL HepG2 Assay for human Forkhead box O (FoxO) (AID 2282943). The note with it: HepG2 Attagene cis-reporter, FoxO element, mRNA; actives raise or lower the signal. Summed up:
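HepG2 cells transiently transfected with cis-promoter-driven multiple reporter transcription units; 24 h after chemical dosing, reporter mRNA quantified by RT-PCR, fluorescent primer extension, HpaI digestion and capillary electrophoresis. Bidirectional fitting versus DMSO baseline.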

The nature of assay [15]: ATG_GATA_CIS: Attagene CIS-FACTORIAL HepG2 Assay for human GATA Binding Protein (AID 2282944). The note with it: HepG2 GATA cis-element reporter, Attagene multiplex mRNA; actives raise or lower the signal. In outline:
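Cells: HepG2, transiently transfected with cis-regulated reporter transcription units. Exposure: 24 h. Detection: RT-PCR plus capillary electrophoresis of FAM-labeled fragments. Analysis: bidirectional, DMSO as baseline.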

Assay [16] in a line: ATG_GLI_CIS: Attagene CIS-FACTORIAL HepG2 Assay for human Zinc Finger Protein GLI1 (AID 2282945). The note with it: HepG2, Attagene cis-factorial reporter mRNA, GLI element; actives raise or lower the signal. In outline: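 HepG2 cells transiently transfected with cis-promoter multiplexed reporter units report endogenous transcription factor activity. After 24 h chemical exposure, reporter mRNA was quantified by RT-PCR, 6-FAM labelling, HpaI digestion and capillary electrophoresis, with bidirectional fitting against DMSO.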

Assay [17] deals with Bile acid receptor (Homo sapiens) (UniProt Q96RI1). Briefly: ATG_IR1_CIS: Attagene CIS-FACTORIAL HepG2 Assay for human Nuclear Receptor Subfamily 1 Group H Member 4 (NR1H4), IR1 submotif (AID 2282946). Particulars: IR1 reporter transcription, actives raise or lower the signal. In outline:
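Readout: reporter transcript levels by RT-PCR with fluorescent capillary electrophoresis, from HepG2 cells transiently transfected with multiplexed cis-regulated reporters and dosed 24 h. Gain- or loss-of-signal fitted versus DMSO negative control.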

Assay [18] in a line: ATG_GRE_CIS: Attagene CIS-FACTORIAL HepG2 Assay for human Glucocorticoid Response Elements (GRE) (AID 2282947). Particulars: HepG2 GRE cis-reporter, Attagene multiplex mRNA; AC50: actives raise or lower the signal unless noted; outcome: actives raise or lower the signal unless noted. In outline:
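Cells (HepG2) bearing transfected cis-promoter reporter transcription units were treated with chemical for 24 hours. Reporter mRNA was measured via RT-PCR with capillary electrophoresis, and activity was fitted in both directions relative to DMSO.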

Assay [19] can be described thus: ATG_ISRE_CIS: Attagene CIS-FACTORIAL HepG2 Assay for human Interferon Regulatory Factor 1 (IRF1) binding to an Interferon-Stimulated Response Element (ISRE) (AID 2282948). The note with it: HepG2 ISRE cis-reporter (Attagene), mRNA transcription readout; actives raise or lower the signal. In outline:
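Read-out: fluorescent RT-PCR products resolved by capillary electrophoresis, reporting endogenous transcription factor activity via ISRE-driven reporter mRNA in transfected HepG2 cells dosed for 24 h; gain or loss fitted relative to DMSO.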

For assay [20], the target named is Hepatocyte nuclear factor 3-beta (Homo sapiens) (UniProt Q9Y261). Put plainly: ATG_FoxA2_CIS: Attagene CIS-FACTORIAL HepG2 Assay for human Forkhead box A2 (FOXA2) (AID 2282942). The note with it: HepG2 cis-reporter transcription factor activity, 24 h; actives raise or lower the signal. Summed up: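 HepG2 cells transiently transfected with multiple cis-regulated reporter transcription units, dosed for 24 h. Reporter mRNA measured by RT-PCR, 6-FAM labelling, HpaI digestion and capillary electrophoresis; bidirectional fitting against DMSO baseline.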
Hepatocyte nuclear factor 3-beta (Homo sapiens), sequence (Q9Y261 whole entry, looked up): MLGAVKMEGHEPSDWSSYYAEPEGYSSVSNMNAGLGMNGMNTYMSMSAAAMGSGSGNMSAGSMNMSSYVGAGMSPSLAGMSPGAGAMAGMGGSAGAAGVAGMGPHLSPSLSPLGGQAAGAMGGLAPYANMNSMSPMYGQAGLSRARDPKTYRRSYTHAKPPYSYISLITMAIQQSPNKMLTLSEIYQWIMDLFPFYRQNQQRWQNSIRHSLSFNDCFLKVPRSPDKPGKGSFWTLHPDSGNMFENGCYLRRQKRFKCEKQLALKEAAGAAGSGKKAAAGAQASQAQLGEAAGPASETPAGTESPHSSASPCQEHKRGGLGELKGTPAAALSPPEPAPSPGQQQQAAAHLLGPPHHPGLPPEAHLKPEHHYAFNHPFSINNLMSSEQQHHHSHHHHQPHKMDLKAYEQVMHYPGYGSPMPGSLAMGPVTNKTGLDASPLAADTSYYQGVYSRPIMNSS

Retinoic acid receptor alpha (Homo sapiens), sequence (P10276 whole entry, looked up): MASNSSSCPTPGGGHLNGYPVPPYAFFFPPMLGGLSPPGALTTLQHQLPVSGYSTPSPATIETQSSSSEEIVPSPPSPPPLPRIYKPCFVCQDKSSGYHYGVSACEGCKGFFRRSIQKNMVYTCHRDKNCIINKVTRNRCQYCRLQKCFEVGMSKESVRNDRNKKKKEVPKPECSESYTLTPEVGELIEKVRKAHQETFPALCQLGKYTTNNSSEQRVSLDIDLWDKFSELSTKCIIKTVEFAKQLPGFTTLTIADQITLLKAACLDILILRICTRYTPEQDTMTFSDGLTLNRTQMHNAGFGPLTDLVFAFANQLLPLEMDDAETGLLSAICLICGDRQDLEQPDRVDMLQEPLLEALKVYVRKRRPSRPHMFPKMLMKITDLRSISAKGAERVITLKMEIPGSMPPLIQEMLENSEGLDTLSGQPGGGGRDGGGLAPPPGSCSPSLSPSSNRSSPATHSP
Aryl hydrocarbon receptor (Homo sapiens), sequence (P35869 whole entry, looked up): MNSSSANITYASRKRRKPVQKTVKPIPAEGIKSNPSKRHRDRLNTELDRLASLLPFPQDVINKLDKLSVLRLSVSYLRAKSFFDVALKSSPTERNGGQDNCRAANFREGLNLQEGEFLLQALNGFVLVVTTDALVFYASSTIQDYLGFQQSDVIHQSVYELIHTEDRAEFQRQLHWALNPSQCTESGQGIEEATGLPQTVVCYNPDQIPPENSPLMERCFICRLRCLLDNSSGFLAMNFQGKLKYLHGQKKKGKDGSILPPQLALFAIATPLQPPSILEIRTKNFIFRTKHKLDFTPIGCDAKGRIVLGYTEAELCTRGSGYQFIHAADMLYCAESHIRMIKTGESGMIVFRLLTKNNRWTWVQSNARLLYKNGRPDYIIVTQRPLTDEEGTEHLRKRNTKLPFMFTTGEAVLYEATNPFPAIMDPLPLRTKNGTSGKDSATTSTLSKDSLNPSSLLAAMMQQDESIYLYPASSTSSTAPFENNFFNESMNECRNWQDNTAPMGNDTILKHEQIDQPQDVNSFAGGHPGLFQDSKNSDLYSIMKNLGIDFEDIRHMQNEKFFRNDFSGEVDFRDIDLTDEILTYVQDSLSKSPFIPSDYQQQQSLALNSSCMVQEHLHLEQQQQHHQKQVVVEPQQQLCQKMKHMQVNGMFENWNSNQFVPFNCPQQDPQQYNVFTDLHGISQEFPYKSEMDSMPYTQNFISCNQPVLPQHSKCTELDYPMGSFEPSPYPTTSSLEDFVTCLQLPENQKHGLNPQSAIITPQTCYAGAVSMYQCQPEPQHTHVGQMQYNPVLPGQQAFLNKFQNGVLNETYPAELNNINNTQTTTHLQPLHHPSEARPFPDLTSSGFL
Bile acid receptor (Homo sapiens), sequence (Q96RI1 whole entry, looked up): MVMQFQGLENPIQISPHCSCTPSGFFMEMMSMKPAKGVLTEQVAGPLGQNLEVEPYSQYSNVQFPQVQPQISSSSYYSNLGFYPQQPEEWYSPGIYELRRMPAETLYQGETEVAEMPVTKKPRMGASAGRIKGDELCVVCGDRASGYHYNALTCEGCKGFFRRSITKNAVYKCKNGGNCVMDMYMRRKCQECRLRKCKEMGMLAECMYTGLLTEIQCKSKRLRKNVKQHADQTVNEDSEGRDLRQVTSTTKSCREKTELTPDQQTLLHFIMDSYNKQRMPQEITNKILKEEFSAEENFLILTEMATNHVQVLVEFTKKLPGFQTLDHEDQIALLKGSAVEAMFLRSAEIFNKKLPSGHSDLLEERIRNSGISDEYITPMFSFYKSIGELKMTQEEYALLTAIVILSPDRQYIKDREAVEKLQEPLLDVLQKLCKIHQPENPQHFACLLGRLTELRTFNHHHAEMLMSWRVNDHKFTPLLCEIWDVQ

Regarding `Clc1ccc2c(Cl)ccnc2c1`, the call in assay [1], in assay [3], in assay [4], in assay [6], in [7] and in assay [8] was inactive. Further, the result in [9], in [10], in assay [11], in assay [12], in assay [13] and in assay [14] was inactive. Moreover, the compound was classed as inactive in assay [15], in assay [16], in assay [17], in assay [18] and in [19]. Further, the AC50 – broadly, the midpoint of the concentration-response curve, whichever way the signal moves – was 19.8 µM (active) in assay [2] and 65.6 µM (active) in [5].

For the compound `CC(C)CCOCCC(C)C`, the compound was classed as inactive in [1], in [2], in assay [3], in [4], in assay [5] and in assay [6]. For the same compound, the outcome in assay [7], in assay [8], in assay [9], in assay [10], in assay [11] and in assay [13] was inactive. Besides, the compound was called inactive in assay [20], in assay [14], in [15], in [16], in assay [17] and in assay [19]. For the same compound, the half-maximal activity concentration (AC50) in [12] is 26.8 µM (active).

On to `CC(C)(O)C(=O)c1ccccc1`, for which the result in assay [1], in assay [2], in assay [3], in [4], in assay [5] and in [6] was inactive. In addition, the outcome in [7], in assay [8], in assay [9], in assay [10], in assay [11] and in assay [12] was inactive. The call in [13], in assay [20], in assay [14], in assay [15], in assay [16] and in assay [18] was inactive. Further, in assay [19], the outcome was inactive.

Turning to `c1ccc2c(c1)CCC2`, the call in assay [1], in [2], in [3], in [4], in assay [5] and in assay [6] was inactive. Besides, the outcome in assay [7], in assay [8], in assay [9], in assay [10], in [11] and in [12] was inactive. Moreover, the compound was classed as inactive in assay [13], in assay [20], in assay [14], in [15], in assay [16] and in [17]. The compound was classed as inactive in assay [18] and in assay [19].

Regarding `CCOC=O`, the call in assay [1], in [2], in [3], in assay [4], in [5] and in assay [6] was inactive. The compound was called inactive in [7], in assay [8], in assay [9], in [10], in assay [11] and in assay [13]. Besides, the call in [20], in assay [14], in assay [15], in assay [16], in assay [17] and in assay [19] was inactive. The AC50 in assay [12] was 59.3 µM (active).

In the case of `c1cc[nH]c1`, the call in [1], in assay [2], in assay [3], in [4], in [5] and in [6] was inactive. Moreover, the compound was classed as inactive in [7], in assay [8], in assay [9], in assay [10], in [11] and in assay [12]. The compound was classed as inactive in assay [13], in assay [20], in assay [14], in [15], in assay [16] and in assay [17]. Also, the compound was called inactive in assay [19].

For `COC1=CC(=O)C[C@@H](C)[C@]12Oc1c(Cl)c(OC)cc(OC)c1C2=O`, the compound was classed as inactive in assay [1], in assay [2], in assay [3], in [4], in assay [5] and in assay [6]. Further, the result in [7], in assay [8], in assay [9], in assay [10], in assay [11] and in [12] was inactive. The result in assay [13], in assay [20], in [14], in assay [15], in assay [16] and in assay [17] was inactive. Further, in [19], the compound was classed as inactive.
